Assay results taken from PubChem BioAssay (NCI).
About 83,000 compounds went through this panel and 20% of them were active in at least one assay; those are over-represented in the sample as a whole.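 Cell lines were cultured in 96-well plates, exposed to a single compound concentration, and assessed for percent growth 48 hours later.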 A number with no mark means an inactive call. The source made the active and inactive calls. The calls were made as follows: active = growth percent below 10; inactive = the rest.

What was measured:
Assay in all cases: NCI-60 one-dose screen, 48 h (100 = growth as untreated, 0 = no growth, -100 = all killed)
Conditions in all cases: 10 µM unless noted
T-47D breast = system: T-47D breast
BT-549 breast = system: BT-549 breast
MDA-MB-435 melanoma = system: MDA-MB-435 melanoma
SW-620 colon = system: SW-620 colon
MCF7 breast = system: MCF7 breast
HCT-116 colon = system: HCT-116 colon
HCC-2998 colon = system: HCC-2998 colon
KM12 colon = system: KM12 colon

| SMILES | growth (T-47D breast) | growth (BT-549 breast) | growth (MDA-MB-435 melanoma) | growth (SW-620 colon) | growth (MCF7 breast) | growth (HCT-116 colon) | growth (HCC-2998 colon) | growth (KM12 colon) |
| --- | --- | --- | --- | --- | --- | --- | --- | --- |
| CC(=O)c1ccc(Nc2nccc(-c3ccc4ccccc4c3)n2)cc1 | 88.1% | 101% | 69.1% | 98.6% | 75.8% | 104% | 104% | 81.8% |
| Nc1nc2c(c3ncccc13)C(c1cccc(Cl)c1)Cc1ncccc1-2 (configuration not stated) | 30.1% | 38.7% | -57.9% (active) | 23.1% | 17.2% | 24.4% | 34.4% | 19.4% |
| COc1ccc(Cn2cc(C(=O)N=Nc3c(O)[nH]c4c(C)cccc34)nn2)cc1 | 81% | 103% | 82% | 57.5% | 84.9% | 7.11% (active) | 101% | 95.6% |
| O=C(Oc1ccc(CCl)cc1)c1ccccc1 | -35.1% (active) | -97.9% (active) | -88.7% (active) | -49% (active) | -58.2% (active) | -84.7% (active) | -75% (active) | -79.1% (active) |
| Cc1ccc(CNc2ccc3nc(CCC(C)C)[nH]c3c2)cc1 | 84.4% | 93.4% | 97.2% | 91.9% | 89.2% | 80.4% | 111% | 96.2% |
| Cc1ccc(C)c(/C=C2\CN(C(=O)OC(C)(C)C)C/C(=C\c3cc(C)ccc3C)C2=O)c1 | 61.4% | 85.5% | -9.21% (active) | 18.5% | 23.3% | -16.7% (active) | 52.2% | 16.7% |
| CC1=C(CCC(C)NCc2ccc(OCCCN3CCCCC3)cc2)C(C)(C)CCC1 (configuration not stated) | -64.8% (active) | -63.9% (active) | -93.8% (active) | -80.3% (active) | -58.4% (active) | -85.3% (active) | -84.3% (active) | -80% (active) |
| Cc1ncc(C(=O)Nc2ccc(CN3CCN(C)CC3)c(C(F)(F)F)c2)cc1C#Cc1cnc(N)c2ncccc12 | 51.4% | 42.4% | -66.5% (active) | 16.6% | -58.6% (active) | -75.5% (active) | 52.1% | 7.51% (active) |
| CCN1CCN(CC(=O)Nc2ccc(-c3cn4c(n3)sc3cc(Oc5ccnc(C(=O)NC)c5)ccc34)cc2)CC1 | 32.8% | 57.2% | 10.1% | 8.44% (active) | 80.2% | 1.48% (active) | 117% | 75.6% |
| CCOC(=O)c1ccccc1-c1c2ccc(=[N+](C)C)cc-2oc2cc(N(C)C)ccc12 | 6.72% (active) | -10.1% (active) | 11.8% | 15% | 3.95% (active) | 4.32% (active) | 96.9% | 7.32% (active) |
| CCCC(CC)(C(=O)Nc1ccc2nc(C)cc(N)c2c1)C(=O)Nc1ccc2nc(C)cc(N)c2c1 | 106% | 101% | 108% | 112% | 102% | 85.2% | 111% | 109% |
| CC1(C)N=C(N)N=C(N)N1c1ccc(CCCCc2ccccc2)c(Cl)c1 | 15.8% | -16% (active) | 27.8% | 20.5% | 1.84% (active) | 13.9% | -43.9% (active) | -79.7% (active) |
| CC1=C2[C@@H](CC1)[C@]1(C)O[C@@](C3CCCCC3)(C[C@H]1OC(=O)CO)[C@H]2OC(=O)/C=C/c1ccccc1 | 46.1% | -1.1% (active) | 95.9% | 86.5% | 57.6% | 76.3% | 81.8% | 79.6% |
| O=C(NNc1cnccn1)c1nc2cc(F)ccc2n2cccc12 | 20% | 32% | 24.5% | 19.6% | 5.93% (active) | 5.5% (active) | 35.7% | 18.5% |
| CC(=O)OC[C@]12CC[C@@H]([C@@H](C)c3nnc(-c4ccncc4)o3)[C@@H]1[C@H]1CC[C@@H]3[C@@]4(C)CC[C@H](OC(C)=O)C(C)(C)[C@@H]4CC[C@@]3(C)[C@]1(C)CC2 | 66.5% | 74.6% | 87% | 66.3% | 84.9% | 45.2% | 101% | 93.5% |
| O=C(N/N=C\c1ccccc1S(=O)(=O)O)N/N=C/c1ccccc1S(=O)(=O)O | 102% | 118% | 105% | 91.9% | 93.4% | 106% | 104% | 94.1% |
| N#Cc1c(-c2ccccc2)nc(SCc2nnc(-c3ccc(Cl)cc3)o2)[nH]c1=O | 53.8% | 76.3% | 109% | 100% | 91.3% | 83.9% | 103% | 102% |
| COc1ccc(CCN2C(=O)/C(=C/c3ccc(C4Oc5ccccc5C5CC(c6ccccc6)=NN54)cc3)SC2=S)cc1 (configuration not stated) | 103% | 101% | 104% | 100% | 97.3% | 104% | 104% | 106% |
| O=S(=O)(NCCNc1nccc(-c2c(-c3cccc(O)c3)nc3occn23)n1)c1ccc(Br)cc1 | 11.3% | 45.1% | 13.1% | 34.8% | 17.7% | 10.2% | 50.7% | 27% |
| O=C1Nc2c(C(=O)O)cccc2/C1=N/c1n[nH]c(=S)s1 | 68.4% | 116% | 88.4% | 88.1% | 80.8% | 96.2% | 103% | 75.4% |
| Nc1nc(N)c2c(n1)NC(c1cccc(Nc3ccnc4cc(C(F)(F)F)ccc34)c1)CC(c1ccc(Br)cc1)=N2 (configuration not stated) | 68.9% | 114% | -25.8% (active) | 31.1% | 17.3% | 16.2% | 55.1% | 28.3% |
| C/C(=N\O)c1ccc(NC(=O)CSc2nnc(-c3cc(-c4ccc(S(N)(=O)=O)cc4)nc4ccccc34)n2-c2ccccc2)cc1 | 36.6% | 67.9% | 69.5% | 74.7% | 44.6% | 53.2% | 87.5% | 65% |
| CN(C)c1ccc(-c2ccc3c(c2)c(-c2ccccc2)nc(=O)n3C)cn1 | 22.1% | 49.1% | -11.1% (active) | 26.3% | 18% | 22.1% | 78.2% | 43.2% |
| C=CCn1c(SCC(=O)Nc2ccc(/C(C)=N/O)cc2)nnc1-c1cc(-c2ccc(S(N)(=O)=O)cc2)nc2ccccc12 | 27.4% | 58.8% | 67.3% | 84.2% | 43.3% | 77.7% | 101% | 86.5% |
| COc1ccc(-c2ccc(-c3ccc(C(=N)N)nc3)s2)cc1Cl | -28.6% (active) | 77.9% | -90.3% (active) | -79.8% (active) | -70% (active) | -65.5% (active) | -43.8% (active) | -86% (active) |
| C=C1C(=O)O[C@H]2[C@H]1CC/C(COC(=O)c1cc3cc(Cl)ccc3[nH]1)=C\CC[C@@]1(C)O[C@@H]21 | -68.2% (active) | -47.4% (active) | -91.7% (active) | -53.1% (active) | -71.7% (active) | -70.4% (active) | -70.5% (active) | -59.8% (active) |
| O=C(CCSc1nnc2n(Cc3ccccc3)c(=O)c3c4c(sc3n12)CCCC4)N1CCN(c2ccccc2)CC1 | 101% | 99.5% | 91.2% | 101% | 98.4% | 100% | 96.5% | 92.9% |
| CCN(CC)CCN1C(=O)c2c(c(C)c3c(oc4ccc(O)cc43)c2C)C1=O | 0.129% (active) | 105% | 76.9% | 2.51% (active) | 4.29% (active) | -62.6% (active) | 23.5% | 32.3% |
| Cc1ccc(-c2nc(SCc3nc4cc(Cl)c(Cl)cc4[nH]3)[nH]c(=O)c2C#N)cc1 | 85.4% | 92.5% | 105% | 109% | 101% | 93.1% | 110% | 96.6% |
